{"source": "PubChem BioAssay (NCI)", "note": "About 83,000 compounds went through this panel and 20% of them were active in at least one assay; those are over-represented in the sample as a whole.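 Values shown are percent growth following 48 h exposure of cells in 96-well plates to a single concentration of compound; below 10 was considered active.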 The source made the active and inactive calls."}
{"system": "NCI-H226 lung", "test": "NCI-60 one-dose screen, 48 h (100 = growth as untreated, 0 = no growth, -100 = all killed)", "conditions": "10 µM unless noted", "experimental": "Growth inhibition of the NCI-H226 human Non-Small Cell Lung tumor cell line is measured as a screen for anti-cancer activity. Cells are grown in 96 well plates and exposed to the test compound for 48 hours. Compounds are tested at a single concentration, which is 10^-5 M for most compounds. The reported endpoint is percent growth (GI% or GIPRCNT), where numbers from 0 - 100% represent growth inhibition, and numbers from -100% - 0 represent cell death. For example, a value of 40 represents 60% growth inhibition. A value of 0 means no net growth occurred over the course of the experiment. A value of -40 indicates 40% of cells at the beginning of the experiment died by the end of the experiment. A value of -100 means all cells are dead at the end of the experiment.\nNCI-60 Human Tumor Cell Lines Screen was performed using the standard one-dose NCI protocol, which is described in more detail at https://dtp.cancer.gov/discovery_development/nci-60/default.htm.\nCompounds with GIPRCNT values below 10 were considered active. Activity score was based on GIPRCNT using the following formula: […]\nScore is 0 for GIPRCNT values of 100 or above, 50 for GIPRCNT values of 0, and 100 for GIPRCNT values of -100."}
{"smiles": "CSc1nc2ccc(C)cc2cc1/C=C1/C=C(c2ccccc2)NC1=O", "growth": "69.4% (inactive)"}
{"smiles": "COc1ccccc1/C=C/C(=O)Nc1ccc(F)cc1", "growth": "98% (inactive)"}
{"smiles": "Cc1ccc2c(c1)=C/C(=C\\c1cc(-c3ccccc3)[nH]c1O)C(=O)N=2", "growth": "69.5% (inactive)"}
{"smiles": "Cc1ccccc1N1CCN(C(=S)c2ccccc2)CC1", "growth": "92.1% (inactive)"}
{"smiles": "C=CCn1cc(-c2nc3ccccc3s2)c2cc(-c3ccc4c5c(cccc35)C(=O)N(CCO)C4=O)ccc21", "growth": "90.3% (inactive)"}
{"smiles": "CCN(CC)CCOc1ccc(/C(=C(\\C)Cc2ccc(OC)cc2)c2ccc(OC(=O)NCc3ccccc3)cc2)cc1", "growth": "86.9% (inactive)"}
{"smiles": "Cc1ccc2cnc(N)c(C#Cc3cc(C(=O)Nc4ccc(CN5CCN(C)CC5)c(C(F)(F)F)c4)cnc3C)c2c1", "growth": "7.1% (active)"}
{"smiles": "COC12C=C/C(=C(/C(=O)OCc3cncnc3)C(=O)CCCCCCCCC3(OC)C=C/C(=C(/C(=O)OCc4cncnc4)C(=O)CCCCCCCC1)O3)O2", "growth": "-78% (active)"}
{"smiles": "Clc1cccc(C2Cc3cnccc3-c3[nH]c4ccncc4c32)c1", "note": "(stereo not given)", "growth": "52.1% (inactive)"}
{"smiles": "COC(=O)c1c2c(c[n+]([O-])c1C)C(=O)C=C(NCc1ccccc1)C2=O", "growth": "-90.8% (active)"}
{"smiles": "Cc1cc(Cl)nc(N2CCN(CCNc3ccnc4cc(Cl)ccc34)CC2)n1", "growth": "59.8% (inactive)"}
{"smiles": "CC1=Nc2cnc(Nc3ccc(N4CCCCC4)cc3)nc2Nc2ccccc21", "growth": "76.6% (inactive)"}
{"smiles": "c1ccc(-c2nc3ccccc3[nH]2)c(OCCCCCOc2ccccc2-c2nc3ccccc3[nH]2)c1", "growth": "85.2% (inactive)"}
{"smiles": "COc1c2c(cc3c1C(=O)N[C@@H]1[C@@H](O)[C@@H](O)[C@H](O)C[C@@H]31)OCCO2", "growth": "92.6% (inactive)"}
{"smiles": "FC(F)(F)c1[nH]ncc1-c1nc2ccc3[nH]ncc3c2c2c1CCCC2", "growth": "10.1% (inactive)"}
{"smiles": "C(=C(\\C1=NCCN1)n1ccc2ccccc21)/c1ccccc1", "growth": "93.5% (inactive)"}
{"smiles": "CC(C)CCC[C@@H](C)[C@H]1CC[C@H]2[C@@H]3CC=C4c5sc(Nc6cc(C(F)(F)F)cc(C(F)(F)F)c6)nc5CC[C@]4(C)[C@H]3CC[C@]12C", "growth": "104% (inactive)"}
{"smiles": "COc1ccc(CNc2ccc3nc(NC(=O)CN4CCCCCC4)sc3c2)cc1", "growth": "80% (inactive)"}
{"smiles": "COc1ccc(-c2cc(C(=O)N3N=C(c4ccc(N)cc4)CC3c3ccc(Cl)cc3)c3ccccc3n2)cc1", "note": "(stereo not given)", "growth": "76.5% (inactive)"}
{"smiles": "C=C(c1ccc(C(=O)O)c(F)c1)c1cc2c(cc1C)C(C)(C)CCC2(C)C", "growth": "82.6% (inactive)"}
{"smiles": "COCCn1cc(-c2nc(-c3cn(CCOC)c4ncccc34)cs2)c2cc(F)ccc21", "growth": "75.4% (inactive)"}
{"smiles": "CS(=O)(=O)Nc1cc(-c2ccc3ncnc(Nc4ccc(F)c(Cl)c4)c3c2)ccc1Cl", "growth": "70.1% (inactive)"}
{"smiles": "CC(C)(C)OC(=O)CN1CCc2c(sc3ncnc(N4CCN(c5ccc(F)cc5)CC4)c23)C1", "growth": "73.1% (inactive)"}
{"smiles": "O=S(=O)(Nc1cc(F)cc(F)c1)c1ccc(-c2cnc(C3CC3)o2)cc1", "growth": "48.2% (inactive)"}
{"smiles": "C[C@@H]1CN(c2cnc(C(=O)Nc3cc(F)cc4cccnc34)cn2)C[C@H](C)N1", "growth": "44.8% (inactive)"}
{"smiles": "CCNC(=O)N1CCc2c(Br)c3c(c(OC)c2C1Cc1ccc(OC)cc1)OCO3", "note": "(stereo not given)", "growth": "70.8% (inactive)"}
{"smiles": "O=C(Oc1ccc2c(c1)sc1nc(-c3ccccc3)[nH]c(=O)c12)C(F)(F)F", "growth": "58.3% (inactive)"}
{"smiles": "CNCC[C@H](Oc1cccc2ccccc12)c1cccs1", "growth": "96.7% (inactive)"}
{"smiles": "O=C(NNc1nc2cc(F)ccc2n2c(CN3CCOCC3)ccc12)c1ccccc1", "growth": "17.4% (inactive)"}
{"smiles": "O=C1CCCCN1c1ccc(C2=NCCCN2)cc1", "growth": "101% (inactive)"}
{"smiles": "Fc1cc2[nH]ncc2c2c3c(c(-c4cn[nH]c4C(F)(F)F)nc12)CCCC3", "growth": "6.19% (active)"}
{"smiles": "Cc1ccc2c(c1)sc1nc(-c3c[nH]c4ccccc34)c(Nc3ccccc3)n12", "growth": "98.6% (inactive)"}
{"smiles": "CCN1C(=O)N(c2ccccc2)C2NC(=S)N(/N=C/C=C/c3ccccc3OC)C21", "note": "(stereo not given)", "growth": "49.9% (inactive)"}
{"smiles": "Nc1c(C(=O)Nc2cccc3ncccc23)sc2nc3c(cc12)CN(Cc1ccccc1)CC3", "growth": "77.2% (inactive)"}
{"smiles": "COc1ccc(NC(=O)c2ccc(Nc3ncnc4c3cnn4-c3cccc(F)c3)cc2)cc1", "growth": "103% (inactive)"}
{"smiles": "CN(C)c1ccc(C(=S)c2ccc(N(C)C)cc2)cc1", "growth": "85.9% (inactive)"}
{"smiles": "CCN(CC)CCCNc1cc(OC)c(OC)c2cccnc12", "growth": "110% (inactive)"}
{"smiles": "COc1ccc2c(c1)CC[C@@H]1[C@@H]2CC[C@]2(C)c3c(cc(C#N)c4c3sc3ccccc34)C[C@@H]12", "growth": "99.2% (inactive)"}
{"smiles": "COc1cc(/C=C2\\C(=O)N(CCCOc3cc(O)c4c(=O)cc(-c5ccccc5)oc4c3)c3ccccc32)cc(OC)c1O", "growth": "94.5% (inactive)"}
{"smiles": "Cc1c2ncccc2nc2[nH]c3ccc(OCCN(C)C)cc3c12", "growth": "32.7% (inactive)"}
